Results on 8 molecules are retold here after PubChem BioAssay (NCI).

Test systems include HCT-15 colon; SNB-75 CNS; SNB-19 CNS; U251 CNS; PC-3 prostate; SK-MEL-5 melanoma; UACC-62 melanoma; LOX IMVI melanoma; SK-MEL-28 melanoma; SK-MEL-2 melanoma; EKVX NSCLC; SN12C renal; UO-31 renal; TK-10 renal; ACHN renal; CAKI-1 renal; A498 renal; CCRF-CEM leukemia; MOLT-4 leukemia; HT29 colon.
Common to all, as to assay: NCI-60 one-dose screen, 48 h (100 = growth as untreated, 0 = no growth, -100 = all killed)
Details in all cases: 10 µM unless noted

SMILES strings stand for the structures. About 83,000 compounds went through this panel and 20% of them were active in at least one assay; those are over-represented in the sample as a whole.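 Each cell line was grown in a 96-well plate and treated with one concentration of compound for 48 hours. Values below 10 were considered active.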 Values without a mark were called inactive. The source made the active and inactive calls.

Take `C=C(CN1CC=CCC1)[C@@H]1CC[C@]2(CO)CC[C@]3(C)[C@H](CC[C@@H]4[C@@]5(C)CC[C@H](O)C(C)(C)[C@@H]5CC[C@]43C)[C@@H]12`: the growth is 92.2% with HCT-15 colon; 108% in the experiment on SNB-75 CNS; 99.8% in the experiment on SNB-19 CNS; 88.3% in the experiment with U251 CNS; 77.5% with PC-3 prostate; 96.2% in the experiment with SK-MEL-5 melanoma. For the same molecule, the growth in the experiment on UACC-62 melanoma is 98%; in the experiment on LOX IMVI melanoma, 99.8%; with SK-MEL-28 melanoma, 101%; with SK-MEL-2 melanoma it was 110%; in the experiment with EKVX NSCLC, 104%; in the experiment with SN12C renal it was 98.1%. Moreover, the growth with UO-31 renal was 93.7%; with TK-10 renal, 123%; in the experiment with ACHN renal it was 114%; in the experiment with CAKI-1 renal, 106%; in the experiment with A498 renal it was 112%; in the experiment with CCRF-CEM leukemia, 91.3%. Besides, in the experiment with MOLT-4 leukemia, the growth was 86.5%.

For the molecule `O=C(N/N=C/c1ccc([N+](=O)[O-])cc1)c1ccc2nc(-c3ccc(Cl)cc3)[nH]c2c1`, the growth is 29.9% in the experiment with HCT-15 colon; 69.3% in the experiment with SNB-75 CNS; 52% in the experiment with SNB-19 CNS; 22.3% in the experiment on U251 CNS; 2.58% (active) with SK-MEL-5 melanoma; 43.7% in the experiment with UACC-62 melanoma. Further, the growth in the experiment with LOX IMVI melanoma was -0.908% (active); in the experiment with SK-MEL-28 melanoma it was 45.3%; in the experiment on SK-MEL-2 melanoma it was 66.7%; with EKVX NSCLC, 49%; in the experiment on SN12C renal, 19.6%; in the experiment on UO-31 renal, 42.6%. The growth was 89.8% in the experiment with TK-10 renal; 32.3% in the experiment on ACHN renal; 42.7% with CAKI-1 renal; -0.501% (active) with A498 renal; 9.87% (active) in the experiment on CCRF-CEM leukemia.

With `COCC[C@H]1CCC/C=C/[C@@H]2C[C@H](O)C[C@H]2[C@H](O)/C=C/C(=O)O1`, the growth in the experiment on HCT-15 colon was 9.76% (active); with SNB-75 CNS, 33.9%; with SNB-19 CNS it was 30.2%; in the experiment with U251 CNS, 15.5%; with PC-3 prostate it was 20.5%; with SK-MEL-5 melanoma, -92% (active). The growth in the experiment on UACC-62 melanoma was 21.7%; in the experiment on LOX IMVI melanoma, -62.3% (active); in the experiment with SK-MEL-28 melanoma it was 0.149% (active); in the experiment with SK-MEL-2 melanoma, -3.55% (active); in the experiment with EKVX NSCLC it was 4.95% (active); in the experiment on SN12C renal, 8.16% (active). Moreover, the growth in the experiment on UO-31 renal was 10.9%; in the experiment on TK-10 renal it was -38.5% (active); in the experiment on ACHN renal, 4.75% (active); with CAKI-1 renal, -18.6% (active); in the experiment on A498 renal, -31.1% (active); in the experiment on CCRF-CEM leukemia it was 17.6%. Further, the growth with MOLT-4 leukemia was 7.61% (active).

For the molecule `O=C(Cn1nnc2ccccc21)Nc1ccc(-c2nc3ccccc3s2)cc1`, the growth with HCT-15 colon was 91.5%; in the experiment with HT29 colon it was 101%; in the experiment on SNB-75 CNS, 106%; with SNB-19 CNS, 103%; in the experiment on U251 CNS it was 89.6%; with SK-MEL-5 melanoma, 74.3%. Besides, the growth in the experiment with UACC-62 melanoma was 97.1%; in the experiment with LOX IMVI melanoma, 84.2%; with SK-MEL-28 melanoma it was 102%; in the experiment with SK-MEL-2 melanoma, 101%; in the experiment on EKVX NSCLC, 78.2%; in the experiment on UO-31 renal it was 86.5%. The growth is 94.8% in the experiment on TK-10 renal; 110% in the experiment with ACHN renal; 85.5% in the experiment with CAKI-1 renal; 85.1% in the experiment with A498 renal; 69.7% with CCRF-CEM leukemia; 61.6% in the experiment on MOLT-4 leukemia.

For `CCCCCCC(=O)Nc1ncc(Cc2ccc(C)cc2)s1`, the growth in the experiment with HCT-15 colon was 35.5%; in the experiment with SNB-75 CNS, -0.16% (active); with SNB-19 CNS, 44.2%; in the experiment with U251 CNS, 39%; in the experiment with SK-MEL-5 melanoma, 36.9%; in the experiment with UACC-62 melanoma it was 31.1%. Further, the growth was 44.1% in the experiment with LOX IMVI melanoma; 66.5% with SK-MEL-28 melanoma; 53.4% with EKVX NSCLC; 49.4% with SN12C renal; 44.8% in the experiment with UO-31 renal; 65.8% in the experiment with TK-10 renal. In addition, the growth was 46.3% with ACHN renal; 35.2% in the experiment with CAKI-1 renal; 19.5% with A498 renal; 21.3% in the experiment on CCRF-CEM leukemia; 35.2% in the experiment on MOLT-4 leukemia.

As for `Cn1cc(-c2csc(-c3cn(C)c4ccc(Br)cc34)n2)c2cnccc21`, the growth was -78.6% (active) with HCT-15 colon; -93.6% (active) in the experiment with SNB-75 CNS; -86.9% (active) in the experiment on SNB-19 CNS; -80.4% (active) in the experiment on U251 CNS; -74.9% (active) with PC-3 prostate; -55.7% (active) in the experiment on SK-MEL-5 melanoma. Further, the growth with UACC-62 melanoma is -78% (active); in the experiment with LOX IMVI melanoma, -92.1% (active); with SK-MEL-28 melanoma, -96% (active); in the experiment with SK-MEL-2 melanoma it was 47.7%; in the experiment with EKVX NSCLC, -79.1% (active); with SN12C renal it was -91.5% (active). For the same molecule, the growth in the experiment with UO-31 renal was -89.9% (active); with TK-10 renal, -75.7% (active); in the experiment with ACHN renal, -99.5% (active); in the experiment on CAKI-1 renal it was -82.2% (active); with A498 renal, 68.7%; in the experiment on CCRF-CEM leukemia, -38.1% (active). The growth in the experiment on MOLT-4 leukemia is -58.9% (active).

Take `CN1CCN(Cc2ccc(NC(=O)c3cncc(C#Cc4cnn5ccccc45)c3)cc2C(F)(F)F)CC1`: the growth in the experiment with HCT-15 colon is 0.133% (active); in the experiment with SNB-75 CNS, 13.6%; in the experiment with SNB-19 CNS, 5.8% (active); in the experiment with U251 CNS it was 7.18% (active); with SK-MEL-5 melanoma, 14.9%; in the experiment on LOX IMVI melanoma it was -39.6% (active). For the same molecule, the growth in the experiment with SK-MEL-28 melanoma was 25%; in the experiment on SK-MEL-2 melanoma, -27% (active); in the experiment with EKVX NSCLC, -3.23% (active); with SN12C renal, -1.07% (active); with UO-31 renal, -9.3% (active); with TK-10 renal it was 7.73% (active). Further, the growth in the experiment with ACHN renal was 2.54% (active); with CAKI-1 renal, -9.06% (active); in the experiment with A498 renal it was -11.7% (active); in the experiment with CCRF-CEM leukemia, 6.17% (active); in the experiment with MOLT-4 leukemia it was 1.84% (active).

As for `Cc1c2cnccc2c(C)c2c1c1cc(C3OCCCO3)ccc1n2C`, the growth with HCT-15 colon was 1.16% (active); with SNB-75 CNS, -23% (active); with SNB-19 CNS, -3.48% (active); with U251 CNS, -1.98% (active); in the experiment with PC-3 prostate, 2.08% (active); in the experiment on SK-MEL-5 melanoma, -95.8% (active). For the same molecule, the growth is -43.6% (active) in the experiment on UACC-62 melanoma; -23.6% (active) with LOX IMVI melanoma; -29.6% (active) in the experiment with SK-MEL-28 melanoma; -67.5% (active) in the experiment with SK-MEL-2 melanoma; 3.53% (active) with EKVX NSCLC; -10.2% (active) in the experiment with SN12C renal. The growth in the experiment with UO-31 renal was -7.3% (active); with TK-10 renal, -14.5% (active); in the experiment with ACHN renal, -12.1% (active); in the experiment with CAKI-1 renal it was 8.13% (active); with A498 renal, -56.6% (active); in the experiment on CCRF-CEM leukemia, -6.77% (active). The growth in the experiment on MOLT-4 leukemia is -4.85% (active).
